# ssDAF-12 act: activates DAF-12 receptor from parasite S. stercoralis; activation, % at 6.8 µM; HEK293 ssDAF-12/GRIP1 lit1-tk-luc reporter, luminescence; % of 3 µM dafachronic acid response; 370,000 tested, 1% active;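 active means activation above the mean over all tested compounds plus 3 SD, cut at about 0.9% in these data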;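 further: 0% = DMSO-only wells and 100% = 3 µM delta7-dafachronic acid wells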
# DAX1 inh-1: inhibitors of DAX1 repression of SF-1 activated StAR promoter | HEK293T StAR-luciferase reporter, SF-1/DAX-1 repression relief | inhibition, % at 6.8 µM | 370,000 tested, 1.1% active | AID 652010;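 active means inhibition above the mean over all tested compounds plus 3 SD, cut at about 3.6% in these data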;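 further: 0% = DAX-1 cells with DMSO and 100% = cells lacking DAX-1 with DMSO; higher inhibition means more luminescence from relief of DAX-1 repression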
# hcDAF12 agonist: activators of H. contortus DAF-12 nuclear receptor; HEK293 hcDAF-12 lit1-tk-luc reporter, luminescence; 0% DMSO, 100% Δ7-dafachronic acid; activation, % at 6.8 µM; 370,000 tested, 1.4% active; AID 652067;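 active means activation above the mean of all tested compounds plus 3 SD, cut at about 5.5% in these data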;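 further: 100% = response to 3 µM Δ7-dafachronic acid high control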
# SMARCA2 activ: activators of SMARCA2 function | MG213 cells, MMTV-luciferase reporter, dexamethasone, overnight | activation, % at 9.1 µM | 370,000 tested, 1% active | AID 652017; in the data active means activation above about 7.8%;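 further: 0% = vehicle wells and 100% = reference activator wells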
# hgDAF12 agonist: hgDAF-12 agonism, primary luciferase screen. HEK293 GAL4-hgDAF12 UAS-luciferase reporter, agonist luminescence; normalized to butyrate control. activation, % at 6.8 µM. 370,000 tested, 1.8% active;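 active means activation above a cutoff set at the mean of all screened compounds plus 3 SD, cut at about 10% in these data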;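 further: 0% = DMSO wells and 100% = sodium butyrate wells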
# DAX1 inh-2: inhibitors of human orphan nuclear receptor DAX1 (NR0B1); P51843; HEK293 Gal4-DAX1 luciferase reporter, luminescence; inhibition, % at 6.75 µM; 340,000 tested, 0.99% active;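 active means inhibition above the mean over all tested compounds plus 3 SD, cut at about 4.2% in these data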;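 further: 0% = DAX1-transfected cells with DMSO and 100% = empty-vector control cells with DMSO; inhibition shows as a rise in luminescence from relieved DAX1 repression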
# Target sequence (P51843 207-470 limits assumed): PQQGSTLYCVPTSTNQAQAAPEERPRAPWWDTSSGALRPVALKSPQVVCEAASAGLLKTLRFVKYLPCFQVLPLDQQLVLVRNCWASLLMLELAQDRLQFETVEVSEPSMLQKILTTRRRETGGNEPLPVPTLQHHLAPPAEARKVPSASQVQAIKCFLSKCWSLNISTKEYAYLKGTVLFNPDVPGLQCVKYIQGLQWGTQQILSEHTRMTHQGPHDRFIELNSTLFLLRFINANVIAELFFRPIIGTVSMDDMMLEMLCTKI
# Numbers without * were called inactive; / = not tested or not shown. Sampled rows, rich in hits. Any-hit rate of the full collection: about 4.8%.
SMILES,ssDAF-12 act,DAX1 inh-1,hcDAF12 agonist,SMARCA2 activ,hgDAF12 agonist,DAX1 inh-2
O=C(CN1C(=O)c2cccc3cccc1c23)NCc1ccc2c(c1)OCO2,-1.7,0.0,-2.5,-4.4,-1.6,0.3
Cc1nn(C)c(C(=O)N2CCN(C(=O)c3ccco3)CC2)c1Br,-1.0,-0.2,1.1,-2.0,1.2,1.6
COC(=O)[C@]12C[C@H](CC(=O)NCc3ccccc3)C(=O)N(Cc3ccc4c(c3)OCO4)C1=C[C@H](C(C)(C)C)O[C@@H]2C,-1.2,-0.1,-1.8,-1.6,1.6,/
CC(=O)c1cc(C)ccc1OC(=O)c1cccnc1,-1.6,0.4,-1.4,0.6,0.0,-0.1
CCc1ccc(-c2csc3ncn(CC)c(=O)c23)cc1,17.8*,0.1,-1.2,-2.3,-3.3,0.2
CC(=O)Nc1csc2ccccc12,-0.1,1.5,2.2,-2.6,2.9,0.1
COc1cc2[nH]c(=S)n(NC(=O)c3ccccc3)c(=O)c2cc1OC,-0.1,0.3,-1.7,3.7,-0.5,-0.1
O=C(COC(=O)c1ccc(Cl)c([N+](=O)[O-])c1)Nc1ccccc1OC(F)F,-1.0,0.1,2.1,1.4,0.8,4.7*
CCn1ccc(C(=O)Nc2ccc(Cl)cn2)n1,-0.8,4.2*,2.4,4.6,8.9,2.1
O=[N+]([O-])c1ccc2cn(-c3ccccc3)nc2c1,1.1*,2.6,6.0*,6.9,13.2*,1.3
CN(C)C1(CNC(=O)C2CCN(S(=O)(=O)c3cccc(C(F)(F)F)c3)CC2)CCCCC1,-0.7,-0.1,-2.6,2.9,-1.7,0.9
CC(=O)Nc1ccc(N/C=C/C(=O)c2ccc(Cl)cc2)cc1,-1.3,0.9,2.1,5.5,2.7,-0.1
Cn1cc(Br)c(C(=O)N2CCc3ccccc32)n1,-0.1,0.9,5.9*,-0.7,4.3,1.1
CCOC(=O)c1c(C)[nH]c(O)c1C=Nc1ccc(C(F)(F)F)cc1,-1.3,-0.3,-0.5,-3.0,0.6,0.2
C[C@@H]1CN([C@@H](C)CO)C(=O)c2cc(C#Cc3cccc(F)c3)cnc2O[C@H]1CN(C)C(=O)C1CCCCC1,-1.4,-0.8,-0.6,-5.9,-0.5,2.6
CCOC(=O)/C(N=Nc1ccc2c(c1)OCO2)=C(\C)O,-1.5,1.6,1.1,5.9,10.2,6.3*
Cc1ccccc1-c1nc(-c2ccc(NC(=O)c3ccc4c(c3)OCO4)cc2)no1,0.1,0.2,1.4,1.0,1.3,1.0
O=C(c1cc(-c2ccc(F)cc2)on1)N1CCOCC1,0.3,2.0,3.1,5.6,12.9*,-0.1
Cc1noc(C)c1-c1ccc(C(=O)NCc2cccnc2)c2occc12,-1.0,0.0,-0.3,2.7,-6.6,/
O=C(NCC1CCCO1)c1nn2c(C(F)(F)F)cc(-c3cccs3)nc2c1Cl (centres undefined),0.9*,0.1,0.0,-3.6,-1.6,-1.1
Cc1noc(N)c1C(=O)Nc1ccc(C(C)(C)C)cc1,0.3,1.6,1.5,2.0,12.8*,3.0
CNC(=S)NNC(=O)c1oc2nc(-c3ccccc3)cc(C)c2c1N,-0.1,0.8,6.1*,-5.1,1.0,1.8
CCOc1ccc(CCNC(=O)COC(=O)Cc2c[nH]c3ccccc23)cc1OCC,1.3*,-3.9,4.4,-0.5,4.6,0.3
C=C[C@@]1(C)CC(=O)[C@]2(O)[C@@]3(C)[C@@H](O)CCC(C)(C)[C@@H]3[C@H](OC(C)=O)[C@H](O)[C@@]2(C)O1,-1.9,2.8,-5.8,5.5,-5.8,4.0
CC1CCC/C(=N\NC(=O)Nc2ccccc2)C1 (centres undefined),-1.1,0.5,4.1,-0.2,3.5,4.8*
SMILES,ssDAF-12 act,DAX1 inh-1,hcDAF12 agonist,SMARCA2 activ,hgDAF12 agonist,DAX1 inh-2
O=C(Nc1ccc(Cl)c(Cl)c1)c1ccc(Cl)c(Cl)c1,0.5,0.7,5.2,0.5,12.9*,2.0
CCOC(=O)Nc1nc2ccccc2s1,-0.2,2.9,3.5,3.8,11.0*,2.5
O=C(CSc1ncnc2c1cnn2-c1ccccc1)NC1CCCC1,0.0,0.9,5.7*,-1.8,2.4,0.7
COc1ccc(N(CC(=O)NCc2ccco2)S(=O)(=O)c2c(C)nn(C)c2C)cc1,-0.9,0.7,-1.6,3.7,-2.5,0.1
Cn1c(-c2ccc(F)cc2)cnc1SCC(=O)N1CCCCC1,0.3,2.1,2.8,3.8,12.5*,0.6
CCOc1ccccc1CN1C(=O)C2(OCCO2)c2ccccc21,-1.0,-0.5,-1.8,-1.9,-0.2,0.2
CCC1(CC)NC(=O)N(CC(=O)NCc2ccc3c(c2)OCO3)C1=O,-0.2,0.6,-1.9,-2.0,1.3,0.4
Cc1nc(Nc2ccc(F)cc2)nc(Nc2ccc(F)cc2)c1[N+](=O)[O-],-0.9,1.4,-1.3,0.3,1.2,4.7*
CCCCNC(=O)C1CCN(S(=O)(=O)N2CCCCCC2)CC1,0.0,0.5,5.9*,-2.3,0.0,-1.3
COCCCNS(=O)(=O)c1ccccc1,-1.7,0.3,-0.4,1.0,-0.3,0.9
Cc1ccc(-n2nc3ccc(N)cc3n2)cc1C,0.3,0.8,5.8*,-1.0,4.5,1.8
Cn1c(=O)[nH]c(=O)c2c1nc(Br)n2CC(O)COc1ccccc1 (centres undefined),-1.6,-0.3,0.2,7.9*,0.3,0.7
Cc1ccc(NC(=O)CN2CC(C)SC2=NC2CCCCC2)cc1 (centres undefined),-0.9,1.8,-0.9,-4.9,0.5,0.1
CCc1cc(=O)oc2cc(OCC(=O)N3CCC(C(=O)O)CC3)ccc12,-0.8,-0.7,0.1,-4.6,7.1,4.6*
O=C(CCCCn1c(=O)[nH]c2ccsc2c1=O)NCc1cccnc1,-1.2,-0.1,-0.7,-3.5,-0.9,0.5
Cc1ccc(NC(=O)CSc2nc3sc(C)cc3c(=O)n2C)cc1,-1.1,-0.2,-2.0,-2.6,-1.5,-0.6
CN(C)/C=N/S(=O)(=O)c1ccc(Cl)cc1,-1.0,-0.4,-1.0,0.4,-1.6,4.4*
Cc1ccc(S(=O)(=O)N2CCC(C)CC2)cc1,-0.9,-0.5,-2.4,-1.7,-0.6,0.4
CCN(Cc1ccccc1)c1c(C(=O)O)cnc2c1cnn2C,-0.9,0.6,-0.3,-2.6,-0.5,/
CC(C)(C)c1cc[n+](/C(C(=S)NC2CC2)=C(/[O-])c2ccc(Cl)s2)cc1,-0.3,0.0,-1.9,-1.3,2.7,0.6
COc1ccccc1Cc1c(-c2ccco2)nc2c3ccccc3ccn12,0.6,0.7,5.7*,6.4,6.7,/
CCn1c(SCC(=O)Nc2cccc(NC(C)=O)c2)nc2c([nH]c3ccccc32)c1=O,1.1*,-2.4,1.3,2.2,4.3,0.2
COC(=O)c1c(-c2ccc(SC)cc2)sc2ccc(OC)cc12,0.8,1.0,3.7,3.2,7.8,0.7
Cc1ccc(SCC(=O)c2ccc[nH]2)cc1,-1.0,0.1,-0.1,4.7,10.9*,1.1
